Assay [1] in a line: inhibitors of TNFa-induced NFkB p65 translocation, primary screen, imaging, HUVEC, MLSMR starter and 10KST1 sets (AID 438;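 active = inhibition above 20% together with a positive visual image hit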;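 also: compound added about 3h40 before a 20 min TNFalpha stimulation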;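 as to inhibition: signal is the nuclear over cytoplasmic p65 intensity ratio per well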). Particulars: HUVEC TNFa-induced p65 nuclear translocation; cell count: measured here: nuclei count (cytotoxicity indicator), at 2.08 µM unless noted; inhibition: at 2 µM, stronger effect = higher value unless noted.
Assay [2] can be described thus: reduction of polyQ htt aggregates in cells – imaging, exon1htt(103Q)mCFP cells, high-content imaging, primary screen (AID 483;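 active = visual image review flags a hit and inhibition of aggregation exceeds 20%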;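 also: compound exposure lasted 3 days before fixation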;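 as to nuclei count: percent of the per-plate median nuclei count of sample wells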). Particulars: exon1htt(103Q)mCFP cell line, aggregate imaging, at 2 µM; inhibition of aggregation: stronger effect = higher value; nuclei count: measured here: cell count, toxicity.
The nature of assay [3]: endothelial E-selectin expression blockers – imaging, HUVEC, immunofluorescence, MLSMR starter and 10KST1 sets, primary screen (AID 487;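 active = visually confirmed hit in the image check and inhibition above 20%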;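 as to inhibition: signal is fraction of cell area covered by stained E-selectin grains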;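 as to nuclei count: 100% = median nuclei count of all wells on the same plate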). Particulars: HUVEC TNFalpha-induced E-selectin immunofluorescence imaging, at 2 µM; inhibition: stronger effect = higher value; nuclei count: measured here: cell number, toxicity.
The nature of assay [4]: Primary imaging screen for DUSP6 inhibitors that restore phospho-Erk in transfected HeLa cells, chemical complementation (AID 609;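 active = compounds giving at least 50% inhibition in the cell-based MKP-3 phosphatase rescue imaging test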;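 as to inhibition: phospho-Erk level distribution per well compared with pooled transfected vehicle control wells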). To be noted: HeLa MKP-3 transfected, phospho-Erk imaging KS statistic, at 10 µM.
Assay [5] addresses Dual specificity protein phosphatase 6 (Homo sapiens) (UniProt Q16828). The description is as above. To be noted: HeLa MKP-3 transfected, phospho-Erk imaging KS statistic, at 10 µM, stronger effect = higher value.
Assay [6] has as its target Voltage-gated potassium channel subunit beta-2 (Rattus norvegicus) (UniProt P62483). Description: inhibitors of rat Kvbeta2 reductase activity – biochemical, NADPH fluorescence, primary screen (AID 622;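 active = fluorescence slope higher than the sample average by over 3 SD, cut at about -0.22 in these data, passing the limit was not always enough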;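 also: slope of raw intensity against log time taken from 70 to 1610 s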). To be noted: recombinant KvBeta, 4-cyanobenzaldehyde reduction, at 10 µM, stronger effect = higher value.
Assay [7] shares this target. Nature of the assay: enhancers of rat Kvbeta2 NADPH turnover – biochemical, NADPH fluorescence, primary screen (AID 623;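 active = NADPH fluorescence slope more negative than the mean of all samples by about 3 SD, 99.7% confidence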;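 also: fluorescence intensity change per second fitted from 20 to 320 s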). Particulars: Recombinant KvBeta, NADPH fluorescence decrease slope, 10 min; at 10 µM; stronger effect = lower value.
Assay [8] addresses Alpha-2C adrenergic receptor (Homo sapiens) (UniProt P18825). Description: compounds altering alpha2C-coupled GIRK flux – cell-based, HEK293 alpha2C/GIRK1/2, thallium flux, primary screen (AID 624;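 active = fluorescence slope after compound addition differing from the mean of all screened samples at 99.7% confidence, in either direction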;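 also: slope of fluorescence ratio to pre-addition baseline per second over 15 to 24 s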). To be noted: thallium flux BTC fluorescence, at 10 µM, actives lie on both sides.
Assay [9] can be described thus: loss of swimming-algae plug formation – whole organism, Chlamydomonas reinhardtii, WT vs cilia-less mutant, absorbance, 96-well, primary screen (AID 463189).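 Also: 0% = wild type cc124 cells in DMSO and 100% = ciliumless bld1 mutant cells.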 Particulars: Chlamydomonas reinhardtii gravitaxis, OD600 absorbance, 2 days; at 10 µM; stronger effect = higher value.
A short description of assay [10]: blockers of RIG-like receptor reporter activation – cell-based, Sendai virus stimulus, luciferase, 10K MLSCN set, TLR/RLR signaling modifier project, primary screen (AID 602276;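 active = inhibition at or above 50% at 10 µM; inactive = inhibition below 50%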;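 also: firefly luciferase from ISG56 promoter only with Renilla not read in this screen; 0% = Sendai virus plus DMSO and 100% = medium plus DMSO without virus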). To be noted: HEK293 RL24 IRF3 luciferase reporter, at 10 µM, stronger effect = higher value. Background: A reporter such as luciferase makes a cellular process visible.
Assay [11] in a line: TLR3 IRF3 reporter activation blockers – cell-based, poly I:C stimulus, luciferase, 10K MLSCN set, primary screen (AID 602277;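 active = inhibition of the reporter signal at or above 50%; inactive = inhibition below 50%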). Particulars: HEK293-TLR3 RL24 IRF3 luciferase reporter, at 10 µM, stronger effect = higher value.
The nature of assay [12]: inhibitors of larval lipid processing in zebrafish, primary screen, whole organism, PED6 fluorescence, gall bladder and intestine (AID 686;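 active = a full or partial loss of lipid-probe fluorescence in the fish gall bladder, intestine or both, judged by eye; inactive = no fluorescence loss, or compound toxic to the fish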;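 also: larvae 5 to 7 days old with five fish per well; signal comes from phospholipase A2 cleavage of quenched PED6 carried via bile; overnight exposure to compound and PED6 before scoring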). To be noted: Zebrafish larvae PED6 lipid processing, fluorescence scoring.
Assay [13] has as its target Muscarinic acetylcholine receptor M4 (Homo sapiens) (UniProt P08173). Nature of the assay: M4-linked GIRK flux change, two-sided – cell-based, HEK293 M4/GIRK, thallium flux, BTC-AM, M4 allosteric agonist project, primary screen (AID 625;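 active = fluorescence slope after compound addition differing from the mean of all tested samples at 99.7% confidence, mostly higher but some lower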;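 also: thallium influx through GIRK channels coupled to M4 in HEK293 cells with BTC-AM dye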). To be noted: at 10 µM, actives lie on both sides.
Assay [14] concerns the target Solute carrier family 12 member 5 (Homo sapiens) (UniProt Q9H2X9). Nature of the assay: retest of KCC2 transport modulators without sodium – cell-based, HEK293 KCC2, thallium flux, secondary assay, confirmation (AID 1713;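 active = thallium flux slope above the same plate's solvent-only control mean plus 3 SD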). Particulars: FluoZin2 fluorescence, at 10 µM, stronger effect = higher value.
Assay [15] shares this target. Nature of the assay: retest of KCC2 transport modulation, ouabain-free – cell-based, HEK293 KCC2, thallium flux, FluoZin2, secondary assay 2, confirmation (AID 1715;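 active = thallium flux slope more than 3 SD above or below the plate's solvent-only control mean, mostly below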;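 also: raw slope with 0.1% DMSO as baseline and bumetanide as block control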). To be noted: HEK293-KCC2, thallium flux FluoZin2 fluorescence; at 10 µM; actives lie on both sides.
Assay [16] in a line: compound effects on native HEK Tl+ uptake – HEK cells, counterscreen 1, counter-screen for KCC2 modulator project, confirmation (AID 1716;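 active = thallium flux rate significantly above the same plate's solvent-only control wells, beyond their mean plus 3 SD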). To be noted: HEK293 parental cells, thallium flux FluoZin2, ouabain; at 10 µM; baseline-ratio fluorescence slope, 10–20 s after thallium. For orientation: Counterscreens check selectivity or assay interference.
Assay [17] has as its target Solute carrier family 12 member 5 (Homo sapiens) (UniProt Q9H2X9). Nature of the assay: modulation of KCC2 thallium flux in HEK cells – cell-based, ouabain, retest, confirmation (AID 1717;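 active = thallium flux slope beyond 3 SD from same-plate DMSO control mean in most replicates, usually higher, sometimes lower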;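 also: slope of initial-normalized fluorescence between seconds 10 and 20 after thallium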). To be noted: HEK293-KCC2, thallium flux FluoZin2 fluorescence, at 10 µM, bidirectional: low = inhibitor, high = activator.
[18] abbreviates: measured here: cell density z-score.
[19] abbreviates: measured here: nuclear c-Myc green intensity z-score.
The mark [20] stands for this setting: measured here: nuclear pErk red intensity z-score, stronger effect = higher value.

Several values for one entry are separate records, joined by “and”; a condition that tells them apart may be missing. Equal entries are not always repeated. A structure can be active in one record and inactive in another. Some of the results follow. Records with an inconclusive call do not appear. Activity calls are given as the source filed them.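 The calls were made as follows, unless noted: active = inhibition at or above 50% relative to wild type and mutant plate controls; inactive = inhibition below 50%.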

Chain of Voltage-gated potassium channel subunit beta-2 (Rattus norvegicus) (P62483 whole entry, looked up): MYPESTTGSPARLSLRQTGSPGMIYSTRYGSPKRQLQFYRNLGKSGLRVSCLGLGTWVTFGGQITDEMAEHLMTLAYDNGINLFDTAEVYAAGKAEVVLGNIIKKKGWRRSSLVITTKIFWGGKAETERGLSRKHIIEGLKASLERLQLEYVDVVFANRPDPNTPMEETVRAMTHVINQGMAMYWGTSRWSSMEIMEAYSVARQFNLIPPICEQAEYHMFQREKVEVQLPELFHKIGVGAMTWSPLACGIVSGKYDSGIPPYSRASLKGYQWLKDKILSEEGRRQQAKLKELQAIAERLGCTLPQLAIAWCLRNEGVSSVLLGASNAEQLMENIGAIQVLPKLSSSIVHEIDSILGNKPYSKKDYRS
Chain of Alpha-2C adrenergic receptor (Homo sapiens) (P18825 whole entry, looked up): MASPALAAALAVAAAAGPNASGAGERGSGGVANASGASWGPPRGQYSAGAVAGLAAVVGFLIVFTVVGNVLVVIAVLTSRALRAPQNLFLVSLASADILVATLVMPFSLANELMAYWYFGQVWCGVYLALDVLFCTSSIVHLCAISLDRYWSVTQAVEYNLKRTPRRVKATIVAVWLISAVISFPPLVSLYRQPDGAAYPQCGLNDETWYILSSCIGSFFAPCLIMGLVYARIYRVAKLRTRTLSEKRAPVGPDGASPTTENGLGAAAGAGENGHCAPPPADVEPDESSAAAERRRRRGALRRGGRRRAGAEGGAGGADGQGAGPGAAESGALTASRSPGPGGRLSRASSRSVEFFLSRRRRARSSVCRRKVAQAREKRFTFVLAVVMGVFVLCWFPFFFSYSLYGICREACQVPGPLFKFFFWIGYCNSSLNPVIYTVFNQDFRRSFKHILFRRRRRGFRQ
Chain of Solute carrier family 12 member 5 (Homo sapiens) (Q9H2X9 whole entry, looked up): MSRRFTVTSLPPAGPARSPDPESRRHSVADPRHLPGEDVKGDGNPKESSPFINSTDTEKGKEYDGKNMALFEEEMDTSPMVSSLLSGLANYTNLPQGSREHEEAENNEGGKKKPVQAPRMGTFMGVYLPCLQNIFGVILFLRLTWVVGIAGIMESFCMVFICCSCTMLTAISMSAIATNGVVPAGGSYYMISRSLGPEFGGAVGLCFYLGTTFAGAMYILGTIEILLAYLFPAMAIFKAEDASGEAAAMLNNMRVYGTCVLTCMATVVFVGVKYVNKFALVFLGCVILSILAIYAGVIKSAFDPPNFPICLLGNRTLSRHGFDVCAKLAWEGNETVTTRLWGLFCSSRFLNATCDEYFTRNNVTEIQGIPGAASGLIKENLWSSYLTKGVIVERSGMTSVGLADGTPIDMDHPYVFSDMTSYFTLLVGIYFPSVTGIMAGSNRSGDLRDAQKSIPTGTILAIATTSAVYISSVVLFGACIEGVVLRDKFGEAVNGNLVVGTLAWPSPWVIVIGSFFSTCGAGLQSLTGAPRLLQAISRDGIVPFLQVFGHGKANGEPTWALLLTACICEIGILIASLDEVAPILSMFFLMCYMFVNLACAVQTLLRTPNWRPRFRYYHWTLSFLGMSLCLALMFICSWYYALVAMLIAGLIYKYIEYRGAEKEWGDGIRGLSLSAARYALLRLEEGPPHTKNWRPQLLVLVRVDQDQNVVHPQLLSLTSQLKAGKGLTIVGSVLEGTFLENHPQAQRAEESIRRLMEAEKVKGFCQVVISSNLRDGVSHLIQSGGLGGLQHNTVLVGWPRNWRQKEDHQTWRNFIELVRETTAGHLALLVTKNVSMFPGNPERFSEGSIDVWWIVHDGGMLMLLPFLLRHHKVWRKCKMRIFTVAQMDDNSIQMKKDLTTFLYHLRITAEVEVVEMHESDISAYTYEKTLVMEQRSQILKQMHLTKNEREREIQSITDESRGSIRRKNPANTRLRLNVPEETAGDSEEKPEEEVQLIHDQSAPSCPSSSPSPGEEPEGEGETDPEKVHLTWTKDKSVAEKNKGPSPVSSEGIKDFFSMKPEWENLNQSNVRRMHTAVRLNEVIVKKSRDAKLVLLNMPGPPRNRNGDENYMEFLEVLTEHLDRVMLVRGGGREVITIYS
Chain of Dual specificity protein phosphatase 6 (Homo sapiens) (Q16828 whole entry, looked up): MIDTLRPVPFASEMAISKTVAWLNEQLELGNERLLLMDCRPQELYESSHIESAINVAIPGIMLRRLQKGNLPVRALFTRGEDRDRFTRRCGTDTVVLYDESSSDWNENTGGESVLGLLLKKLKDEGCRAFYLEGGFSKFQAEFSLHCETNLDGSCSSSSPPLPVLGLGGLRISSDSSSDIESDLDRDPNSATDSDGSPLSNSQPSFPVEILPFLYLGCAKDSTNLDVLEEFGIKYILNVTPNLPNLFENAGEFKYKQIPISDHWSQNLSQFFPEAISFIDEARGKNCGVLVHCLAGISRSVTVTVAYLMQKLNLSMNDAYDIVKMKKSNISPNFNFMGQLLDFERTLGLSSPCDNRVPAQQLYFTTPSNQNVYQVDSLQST
Chain of Muscarinic acetylcholine receptor M4 (Homo sapiens) (P08173 whole entry, looked up): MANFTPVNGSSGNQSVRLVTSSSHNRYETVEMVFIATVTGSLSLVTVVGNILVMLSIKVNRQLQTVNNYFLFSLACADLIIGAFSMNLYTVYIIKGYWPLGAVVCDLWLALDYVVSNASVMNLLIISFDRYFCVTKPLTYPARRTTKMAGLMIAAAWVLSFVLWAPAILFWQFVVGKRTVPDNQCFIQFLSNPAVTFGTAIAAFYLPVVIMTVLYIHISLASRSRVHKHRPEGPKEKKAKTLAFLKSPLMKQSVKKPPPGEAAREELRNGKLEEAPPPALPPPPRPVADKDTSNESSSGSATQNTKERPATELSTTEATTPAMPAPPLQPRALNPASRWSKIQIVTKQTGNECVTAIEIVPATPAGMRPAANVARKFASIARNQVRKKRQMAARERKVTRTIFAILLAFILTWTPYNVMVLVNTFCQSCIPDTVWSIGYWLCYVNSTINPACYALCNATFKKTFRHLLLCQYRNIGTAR

In the case of `O=C(O)CCCc1ccc(N(CCCl)CCCl)cc1`, the cell count in assay [1] worked out at 498. Further, the inhibition (usually the relative decrease from the control value, in per cent) was -7.2% (inactive) in assay [1]; -70% (inactive) in assay [3]; 12.4% (inactive) in [5]; 5.31% (inactive) and 14% (inactive) in assay [9]; -6.04% (inactive) in [10]; -10.8% (inactive) in assay [11]. For the same compound, the inhibition of aggregation in [2] is 4.2% (inactive). Besides, the nuclei count in assay [2] came out at 94.5%; in assay [3] it was 127%. For the same compound, the z-score is 0.122 in assay [4] (setting [18]), -0.24 in assay [4] (setting [19]) and -0.885 in assay [4] (setting [20]). Besides, the fluorescence slope in assay [6] is -0.493 (inactive). Further, the NADPH fluorescence slope in assay [7] was -0.000123 (inactive). The slope in assay [8] was 0.00534 (inactive).

In assay [1], `O=C(CCCN1CCC2(CC1)C(=O)NCN2c1ccccc1)c1ccc(F)cc1` showed a cell count of 564. Besides, the inhibition in [1] is 2.1% (inactive); in [3], 3.3% (inactive); in assay [5], 3.59% (inactive); in [9], 4.76% (inactive) and 18.8% (inactive); in assay [10], 29.9% (inactive); in assay [11], 29.3% (inactive). The inhibition of aggregation in [2] is -20.4% (inactive). Moreover, the nuclei count in [2] amounted to 100%; in assay [3], 103%. Besides, the z-score is -2.08 in assay [4] (setting [18]), 0.206 in [4] (setting [19]) and 3.52 in assay [4] (setting [20]). For the same compound, in assay [6], the fluorescence slope is -0.51 (inactive). In [7], the NADPH fluorescence slope is -3.9e-05 (inactive). Further, the slope in assay [8] was 0.00481 (inactive). Also, the result in assay [12] was inactive.

As for `O=C1NC(=O)C(C/C=C/c2ccccc2)C(=O)N1`, the cell count in assay [1] was found to be 678. Moreover, the inhibition was -2.2% (inactive) in assay [1], 29.3% (inactive) in assay [3], 16.5% (inactive) in [5] and -5.46% (inactive) in [9]. In assay [3], this compound returned a nuclei count of 154%. Further, the z-score worked out at 0.051 in assay [4] (setting [18]), 0.145 in assay [4] (setting [19]) and 0.14 in assay [4] (setting [20]). Also, the fluorescence slope in assay [6] is -0.473 (inactive); in [13] it was 0.00573 (inactive). The NADPH fluorescence slope in [7] is -4.7e-05 (inactive). In assay [12], the outcome was inactive. Besides, in [14], the normalised thallium flux (F/F0 slope) is 0.00969 (inactive). The normalized thallium flux in assay [15] was 0.0324 (inactive). The thallium flux rate (normalised fluorescence) in assay [16] was 0.0082 (inactive). Besides, the raw Tl+ flux slope (below DMSO = inhibition, above = activation) in assay [17] was 0.0194 (inactive).

In [1], `[N-]=[N+]=CC(=O)OC[C@H](N)C(=O)O` came in with a cell count of 594. Besides, the inhibition was -4% (inactive) in assay [1]; -25.7% (inactive) in [3]; 25.1% (inactive) in assay [5]; -8.35% (inactive) in assay [9]; 16.7% (inactive) in [10]; 21.9% (inactive) in [11]. For the same compound, in [2], the inhibition of aggregation was -0.4% (inactive). Also, the values for the nuclei count in assay [2] and in [3] were 104% and 133%, respectively. Besides, the z-score in assay [4] (setting [18]) was -0.1; in [4] (setting [19]), -0.513; in assay [4] (setting [20]), -0.992. Besides, the fluorescence slope in assay [6] is -0.53 (inactive). The NADPH fluorescence slope in [7] was 2.4e-05 (inactive). In addition, the slope in assay [8] was 0.00503 (inactive). Moreover, the compound was called inactive in assay [12].

In assay [1], `Cc1c2ccncc2c(C)c2c1[nH]c1ccccc12` returned a cell count of 493. Also, the inhibition in [1] was -11.8% (inactive); in [3], -23% (inactive); in assay [5], 38.9% (inactive); in assay [9] it was 11% (inactive) and 108% (active); in assay [10], 12.8% (inactive); in assay [11], 91.8% (active). The inhibition of aggregation in assay [2] was -178% (inactive). Also, the nuclei count in assay [2] is 27.6%; in [3], 100%. Also, the z-score in [4] (setting [18]) is -0.124; in [4] (setting [19]), 0.964; in assay [4] (setting [20]), -1.2. In assay [6], the fluorescence slope was -0.464 (inactive). Also, the NADPH fluorescence slope in assay [7] was -5.8e-09 (inactive). Also, the slope in [8] was 0.0129 (active).
